The target in one experiment is Albumin (Bos taurus) (UniProt P02769). Put plainly: compounds binding labelled BSA control protein – biochemical, small-molecule microarray, Alexa647 label, 635/667 nm fluorescence, artefact control for SMM control protein annotation, profiling panel (AID 1118).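 Further: score merges 667 nm emission intensity and signal-to-noise per printed compound spot.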 The following applies: BSA-A647 binding, fluorescence 635 nm, higher = more signal.
Experiment [1] can be described thus: probe aXIP binding to arrayed compounds – biochemical, NeuroSMM set, 635/667 nm fluorescence, primary screen (AID 1119).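 Further: probe is the protein aXip251-270 applied at 1 µg/mL to compound-printed slides; binding of probe to printed compounds measured as 667 nm fluorescence plus signal to noise.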 The following applies: small-molecule microarray, higher = more signal, called active from +8 up or from −8 down.
A short description of experiment [2]: probe aNOTCH3 binding on compound microarray – biochemical, small-molecule microarray, 635/667 nm fluorescence, primary screen (AID 1120).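 Further: probe is a biotin-tagged antibody raised against NOTCH3 rather than NOTCH3 protein; score merges spot fluorescence near 667 nm with spot signal to noise.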 The following applies: higher = more signal.
A short description of experiment [3]: probe aNOTCH2 binding on compound microarray – biochemical, small-molecule microarray, 635/667 nm fluorescence, primary screen (AID 1121).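 Further: score merges feature fluorescence read at 667 nm with its signal to noise.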 The following applies: higher = more signal.
The target in experiment [4] is Carbonic anhydrase 2 (Homo sapiens) (UniProt P00918). As to the kind of experiment: compounds binding carbonic anhydrase 2 – biochemical, small-molecule microarray, Alexa647-labelled CAII, profiling panel (AID 1122). As to conditions: CAII-A647 binding fluorescence, higher = more signal.
Experiment [5] in a line: COS7 lysate on small-molecule microarray, probe aHis, 635 nm (AID 1123).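 Further: z-score combines 667nm fluorescence intensity with signal-to-noise per printed compound spot.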 The following applies: COS7 cell lysate, fluorescence, higher = more signal.
A short description of experiment [6]: probe aLAP1 signal on lysate-treated microarray – cell lysate, small-molecule microarray, COS7 lysate, primary screen (AID 1124).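 Further: lysate comes from COS7 cells expressing LAP1 and is applied at 0.3 µg/mL; score merges spot fluorescence near 667 nm with signal-to-noise over triplicate slides.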 As to conditions: probe aLAP1, fluorescence, higher = more signal.
The test system of a further experiment is Sam68 (KHDRBS1). As to the kind of experiment: compounds binding KHDRBS1 protein – biochemical, small-molecule microarray, 635 nm fluorescence, primary screen (AID 1125).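 Further: score merges 667 nm channel intensity with signal to noise over triplicate slides.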 As to conditions: higher = more signal.
In experiment [7] the test system is Chordin-like protein 2 (CHRDL2). Put plainly: compounds binding chordin-like 2 – biochemical, small-molecule microarray, 635 nm fluorescence, primary screen (AID 1126).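 Further: printed compound slides probed with Chrdl2 protein at 4 µg/mL for 1 h at 4 C; score merges 667 nm emission intensity with signal to noise over three replicate slides.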 The following applies: fluorescence 635 nm, higher = more signal.
The target in experiment [8] is Concanavalin-A (Canavalia ensiformis) (UniProt P02866). Put plainly: compounds binding concanavalin A lectin – biochemical, small-molecule microarray, Alexa647 label, 635 nm, artefact control for SMM control protein annotation, primary screen (AID 1127).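 Further: z combines 667 nm emission intensity with signal-to-noise across three replicate slides.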 The following applies: ConA-A647 binding fluorescence, higher = more signal.

Twelve compounds from PubChem BioAssay can be followed below.

The structures appear in SMILES notation. The source made the active and inactive calls.

Chain of Albumin (Bos taurus) (P02769 whole entry, looked up): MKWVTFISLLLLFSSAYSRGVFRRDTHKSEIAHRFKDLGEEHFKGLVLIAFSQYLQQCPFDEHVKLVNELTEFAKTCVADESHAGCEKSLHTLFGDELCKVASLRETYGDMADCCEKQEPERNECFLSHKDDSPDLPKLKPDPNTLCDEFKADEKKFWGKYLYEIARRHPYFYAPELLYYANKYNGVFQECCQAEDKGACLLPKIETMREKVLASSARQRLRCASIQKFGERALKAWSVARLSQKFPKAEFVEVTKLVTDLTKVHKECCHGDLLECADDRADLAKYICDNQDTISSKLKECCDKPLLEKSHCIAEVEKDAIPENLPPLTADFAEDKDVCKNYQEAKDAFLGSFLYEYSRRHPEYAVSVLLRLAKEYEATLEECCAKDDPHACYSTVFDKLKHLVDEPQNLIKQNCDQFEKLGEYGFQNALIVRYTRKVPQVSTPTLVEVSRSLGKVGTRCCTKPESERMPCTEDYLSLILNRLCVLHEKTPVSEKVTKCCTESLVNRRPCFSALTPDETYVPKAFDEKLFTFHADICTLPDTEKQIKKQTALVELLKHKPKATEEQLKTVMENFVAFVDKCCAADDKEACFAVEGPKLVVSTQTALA
Chain of Concanavalin-A (Canavalia ensiformis) (P02866 whole entry, looked up): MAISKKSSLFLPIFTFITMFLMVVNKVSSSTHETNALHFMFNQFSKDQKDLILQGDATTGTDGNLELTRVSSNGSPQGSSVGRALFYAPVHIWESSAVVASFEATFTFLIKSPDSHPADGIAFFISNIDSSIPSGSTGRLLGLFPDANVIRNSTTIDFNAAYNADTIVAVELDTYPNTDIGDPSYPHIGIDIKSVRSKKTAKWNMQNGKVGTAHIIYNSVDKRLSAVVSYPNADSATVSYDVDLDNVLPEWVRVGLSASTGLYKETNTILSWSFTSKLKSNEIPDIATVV

`COC(=O)CC=C[C@@H](C)[C@@H](C=NOC(C)CN1CCCc2nc(C)c(C)cc21)OC` (stereo not given in full): the composite z-score in the experiment with Albumin (Bos taurus) is 0.0374; in experiment [2], 0.0833; in experiment [3], -0.176; in experiment [4], -0.0864; in experiment [5], 0.132; in experiment [6], -0.201. The composite z-score in the experiment with Sam68 (KHDRBS1) turned out to be 0.263; in experiment [7], 0.377; in experiment [8], 0.458. The composite Z-score in experiment [1] is 0.0236 (inactive).

For `CC(C)(C)N1C(=O)[C@H]2[C@H]3[C@H](O)[C@H](O)CC(=NO[C@@H]4O[C@H](CO)[C@@H](O)[C@H](O)[C@H]4O)[C@H]3CC[C@H]2C1=O`, the composite z-score in the experiment with Albumin (Bos taurus) was -0.383; in experiment [2], 0.0864; in experiment [3], 0.0037; in [4], 0.182; in experiment [5], 0.276; in experiment [6], -0.12. Besides, the figures for the composite z-score (in the experiment with Sam68 (KHDRBS1); in experiment [7]; in [8]) were 0.217, 0.926 and -0.409, respectively. The composite Z-score in experiment [1] was 0.674 (inactive).

Consider `CO[C@H]1COC(=O)CC=C[C@H](C)[C@@H](OC)COC(=O)[C@@H](C)NC(=O)CC=C[C@@H]1C`, for which the composite z-score with Albumin (Bos taurus) was -0.614; in experiment [2], -0.173; in experiment [3], -0.169; in experiment [4] it was -0.581; in [5], -0.629; in experiment [6], 0.304. Moreover, the composite z-score was -0.0974 in the experiment on Sam68 (KHDRBS1), 1.47 in experiment [7] and -0.897 in [8]. For the same compound, the composite Z-score in experiment [1] was 0.611 (inactive).

With `COc1cccc([C@H]2Oc3ccc(OC)cc3C(=NO[C@H](C)c3cn([C@H](CO)Cc4ccccc4)nn3)[C@@H]2O)c1`, the composite z-score was -1.28 with Albumin (Bos taurus); -0.208 in [2]; -0.187 in experiment [3]; 0.406 in [4]; 0.418 in experiment [5]; 0.0672 in experiment [6]. The values for the composite z-score (with Sam68 (KHDRBS1); in [7]; in experiment [8]) were -0.779, 0.08 and -2.12, respectively. Also, the composite Z-score in experiment [1] is -0.372 (inactive).

Take `CC1O[C@H]2C3=C(C(=O)[C@@H]4O[C@@H]4[C@H]3O)[C@@H]1C1[C@@H](C)OC=C3[C@H](O)C4O[C@@H]4C(=NOCc4ccccc4)[C@]312` (stereo not given in full): the composite z-score was -0.26 with Albumin (Bos taurus); -0.125 in experiment [2]; -0.14 in [3]; -0.279 in experiment [4]; 0.355 in experiment [5]; -0.136 in [6]. Also, the composite z-score with Sam68 (KHDRBS1) is -0.221; in experiment [7], 0.0959; in [8] it was -0.207. Further, the composite Z-score in experiment [1] was 0.0463 (inactive).

`CC(CCN1CCCCc2nc(C)c(C)cc21)=NO[C@H](C)c1cn([C@H](CO)Cc2ccccc2)nn1`: the composite z-score in the experiment with Albumin (Bos taurus) was 0.583; in experiment [2], -0.0076; in [3], -0.135; in experiment [4] it was -0.274; in [5], 0.558; in [6], -0.129. For the same compound, the composite z-score amounted to 0.321 in the experiment with Sam68 (KHDRBS1), 1.32 in experiment [7] and 0.0631 in experiment [8]. Besides, in [1], the composite Z-score was 0.26 (inactive).

For the compound `COC(=O)CC=C[C@@H](C)[C@@H](C=NOC[C@H]1O[C@H](c2ccccc2)C=C[C@@H]1Oc1ccc(OC)cc1)OC`, the composite z-score with Albumin (Bos taurus) is 0.479; in experiment [2], -0.23; in [3], -0.131; in experiment [4], -0.223; in [5] it was -0.3; in experiment [6] it was -0.0842. The composite z-score in the experiment on Sam68 (KHDRBS1) is -0.379; in experiment [7], 0.303; in [8], -0.766. Moreover, in [1], the composite Z-score is -0.0708 (inactive).

For the compound `COC(=O)[C@H](C)NC(=O)CCC1CC(OC(=O)NCCc2ccc(F)cc2)CC2(CCCC(COC(=O)NCc3cccc(C(F)(F)F)c3)O2)O1` (stereo not given in full), the composite z-score is 0.0516 with Albumin (Bos taurus); 0.133 in [2]; -0.0652 in [3]; 0.193 in [4]; 0.702 in experiment [5]; -0.363 in experiment [6]. Further, the composite z-score in the experiment on Sam68 (KHDRBS1) was determined as 0.267; in [7], 0.208; in experiment [8], 0.401. Further, the composite Z-score in experiment [1] is 0.116 (inactive).

On to `CC(C)C[C@H](NC(=O)CCC1CC(OC(=O)NCc2cccc3ccccc23)CC2(CCCC(COC(=O)NCc3ccccc3)O2)O1)C(=O)NCC(c1ccccc1)c1ccccc1` (stereo not given in full), for which the composite z-score with Albumin (Bos taurus) is 0.163; in [2], 0.0876; in experiment [3], -0.234; in [4], 0.404; in [5], 0.743; in [6], 1.09. The composite z-score is 1.31 in the experiment with Sam68 (KHDRBS1), 0.546 in [7] and 0.347 in experiment [8]. For the same compound, in experiment [1], the composite Z-score is -0.0662 (inactive).

Turning to `CC(CCN1CCc2nc(-c3ccccc3)c(-c3ccccc3)cc2C1)=NOC[C@@H](O)[C@H]1O[C@@H]2OC(C)(C)O[C@@H]2[C@H]1O`, the composite z-score with Albumin (Bos taurus) is 0.535; in experiment [2], -0.051; in experiment [3], -0.0291; in experiment [4], 0.0181; in [5], 1; in [6], 0.608. Besides, the composite z-score in the experiment on Sam68 (KHDRBS1) turned out to be 1.13; in experiment [7] it was 0.507; in experiment [8], 0.696. In experiment [1], the composite Z-score is 0.42 (inactive).

For the compound `CC(C)=CCCC(C)=CCON=C1C[C@@H](O)[C@@H](O)[C@@H]2[C@@H]3C(=O)N(Cc4ccccc4)C(=O)[C@@H]3CC[C@@H]12`, the composite z-score with Albumin (Bos taurus) was 0.772; in experiment [2], -0.0395; in experiment [3], -0.193; in experiment [4], -0.148; in experiment [5] it was 0.043; in experiment [6], -0.0612. For the same compound, the composite z-score came to 0.571 in the experiment with Sam68 (KHDRBS1), 1.4 in experiment [7] and 0.304 in experiment [8]. Moreover, the composite Z-score in experiment [1] is -0.349 (inactive).

Regarding `COC(=O)[C@@H]1CC[C@H](C)[C@@H](c2ccc(C)cc2)N1C(=O)c1ccc(C=NO[C@H](C)c2cn([C@H](CO)Cc3ccccc3)nn2)cc1`, the composite z-score with Albumin (Bos taurus) was 0.279; in [2], 0.217; in [3], 0.111; in experiment [4], 0.233; in [5], -0.141; in experiment [6], 0.452. Also, the results for the composite z-score (with Sam68 (KHDRBS1); in [7]; in experiment [8]) were 1.02, 0.684 and 0.653, respectively. The composite Z-score in experiment [1] is 0.402 (inactive).
